Records with an inconclusive call do not appear. A number with no mark means an inactive call. Active and inactive are the calls of the source. Calls come from the whole dose curve; as a rule, active = well fitted inhibition curve with a large enough effect in the signal ratio in the repeat runs (not every such curve was filed as active); inconclusive = weak or mixed curves, or effect the other way; inactive = flat fitted curve, though single readings scatter; the % refers to the signal ratio.
Assay: cAMP Responsive Elements (CRE) small molecule antagonists, cell-based qHTS assay (AID 1963591)
Conditions: CRE-bla HEK293T, beta-lactamase FRET ratio; series mostly up to 92.4 µM; activity change, negative = inhibition: at the top concentration
Source text: U.S. Tox21 Program National Center for Advancing Translational Sciences [NCATS] Division of Preclinical Innovation [DPI] U.S. Environmental Protection Agency [EPA] National Institutes of Environmental Health Sciences [NIEHS] National Toxicology Program [NTP] U.S. Food and Drug Administration [FDA] Tox21 Assay Overview: CREB (cyclic-AMP Responsive Element Binding Protein) is a cellular transcription factor. It binds to certain DNA sequences called cAMP Responsive Elements (CRE) and regulates the transcription of the genes. […] This cell line can be used to find agonists/antagonists of the cyclic AMP signaling pathway. The activation of the report gene under culture conditions can be detected by fluorescence intensity. This cell line has been used to screen the Tox21 10K compound library to […].
Tox21 Assay Protocol Summary: CRE-bla Hek 293T cells were suspended in assay medium (DMEM containing 10% dialyzed FBS, 0.1 mM NEAA, 1 mM sodium pyruvate and 25 mM HEPES) and dispensed at 2,000 cells/4 uL /well into 1536-well black wall/clear bottom plates using a Multidrop Combi (ThermoFisher Scientific, Waltham, MA) dispenser. After the assay plates were incubated at 37 C/5% CO2 for 18 hrs, 23 nL of compounds dissolved in DMSO, positive controls or DMSO only was transferred to the assay plate by a pintool workstation (Kalypsys, San Diego, CA), followed by addition of 1 […] uL of 1.25uM NKH477 (0.25 uM as final concentration) in assay medium using a Flying Reagent Dispenser (Aurora Discovery, San Diego, CA). The plates were incubated at 37 C and 5% CO2 for 3 hrs. Then 1 uL of LiveBLAzer B/G FRET substrate (Invitrogen, Carlsbad, CA) was added to each well using Bioraptr Flying Reagent Dispenser (FRD, Aurora Discovery, San Diego, CA). The plates were incubated at room temperature for 2 h.
% is set by controls: 0 for no effect and ±100 for the full control effect.

Structure (SMILES)	Potency	activity change, negative = inhibition
CCC(C)(CC)c1cc(NC(=O)c2c(OC)cccc2OC)on1	inactive	
CCCCC(C#N)(Cn1cncn1)c1ccc(Cl)cc1 (stereo not given)		1.82%
O=C(O)c1cc(Cl)ccc1Cl		-3.7%
Clc1ccccc1Cl	inactive	
Clc1ccc(C(Cl)(Cl)Cl)cn1		-4.02%
Nc1ccc(Cc2ccc(N)cc2)cc1		3.67%
CC1CCC(=O)O1 (stereo not given)		-4%
Nc1ccc(-c2ccc(N)cc2)cc1	inactive	
CC(C)=CCN1CC[C@@]2(C)c3cc(O)ccc3C[C@@H]1[C@@H]2C		-6.08%
CN1CC[C@]23c4c5ccc(O)c4O[C@H]2[C@@H](O)CC[C@H]3[C@H]1C5		-0.652%
O=C(Cl)/C=C/C(=O)Cl		1.99%
COS(=O)(=O)OC	inactive	
CNC(=O)Oc1cccc2c1OC(C)(C)O2	inactive	
Clc1nc(Cl)nc(Cl)n1	inactive	
O=C(Cl)OCc1ccccc1		0.275%
CCC1(c2ccc(N)cc2)CCC(=O)NC1=O (stereo not given)	inactive	
O=C(O)C(F)(F)C(F)(F)C(F)(F)C(F)(F)C(F)(F)C(F)(F)F		15.4%
CCC(C)n1c(=O)[nH]c(C)c(Br)c1=O (stereo not given)		13.7%
CCN(N=O)C(N)=O	inactive	
CSc1nc(NC(C)C)nc(NC(C)C)n1		21.8%

Structure (SMILES)	Potency	activity change, negative = inhibition
CC(C)Oc1cc(-n2nc(C(C)(C)C)oc2=O)c(Cl)cc1Cl	inactive	
CCCCCCCCCC(CC)c1ccc(S(=O)(=O)O)cc1 (stereo not given)	inactive	
Nc1c(Cl)c(Cl)nc(C(=O)O)c1Cl		-9.03%
CCOP(=S)(OCC)O/N=C(\C#N)c1ccccc1		-4.69% [at 42.4 µM]
CCOC(=O)CC(SP(=S)(OC)OC)C(=O)OCC (stereo not given)		11.8% [at 42.4 µM]
CCOc1ccc(N)cc1		4.56%
C=CCN1C[C@H](C)N([C@H](c2ccc(C(=O)N(CC)CC)cc2)c2cccc(OC)c2)C[C@H]1C		-5.81% [at 42.4 µM]
C1CCC2CCCCC2C1 (stereo not given)		-7.3%
CC(C)(C)C(O)(CCc1ccc(Cl)cc1)Cn1cncn1 (stereo not given)		-3.55%
CCOC(=O)c1ccccc1C(=O)OCC	inactive	
O=C(O)C(Cl)Br (stereo not given)		-1.41%
Clc1cnc(Oc2ccc(Oc3ncc(Cl)cc3Cl)cc2)c(Cl)c1	inactive	
O=[N+]([O-])c1ccc(Cl)c(Cl)c1	inactive	
CN(C)C(=S)S		-20.9% [at 42.4 µM]
O=C(O)COc1ccc(Cl)cc1Cl	inactive	
Cc1ccc([N+](=O)[O-])cc1C	inactive	
COC(=O)c1cncn1C(C)c1ccccc1 (stereo not given)		-0.39% [at 42.4 µM]
CCCCCCCCCCCCCCCC[N+](C)(C)C		-43.9% [at 42.4 µM]
C=CC=O		-1.73%
C1CC2OC2CC1C1CO1 (stereo not given)	inactive	

Reference: PubChem BioAssay (Tox21)
